Experimental data: paper PMC4336329 (PLoS ONE, 2015)
Screen size: about 310,000 compounds; about 14,000 (4.5%) showed an effect of 50% or more. Effects have a minus sign here. The sample as a whole holds a higher share of strong results than the screen did.

The compounds below were run against human ether-à-go-go-related gene (hERG) potassium channel (human, UniProt Q12809) (assay: primary screen, population patch clamp on CHO cells stably expressing hERG; higher = less effect of the substance).
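Further: peak tail current of the secondary pulse compared with the same well before compound.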

human ether-à-go-go-related gene (hERG) potassium channel, sequence (Q12809 whole entry, looked up): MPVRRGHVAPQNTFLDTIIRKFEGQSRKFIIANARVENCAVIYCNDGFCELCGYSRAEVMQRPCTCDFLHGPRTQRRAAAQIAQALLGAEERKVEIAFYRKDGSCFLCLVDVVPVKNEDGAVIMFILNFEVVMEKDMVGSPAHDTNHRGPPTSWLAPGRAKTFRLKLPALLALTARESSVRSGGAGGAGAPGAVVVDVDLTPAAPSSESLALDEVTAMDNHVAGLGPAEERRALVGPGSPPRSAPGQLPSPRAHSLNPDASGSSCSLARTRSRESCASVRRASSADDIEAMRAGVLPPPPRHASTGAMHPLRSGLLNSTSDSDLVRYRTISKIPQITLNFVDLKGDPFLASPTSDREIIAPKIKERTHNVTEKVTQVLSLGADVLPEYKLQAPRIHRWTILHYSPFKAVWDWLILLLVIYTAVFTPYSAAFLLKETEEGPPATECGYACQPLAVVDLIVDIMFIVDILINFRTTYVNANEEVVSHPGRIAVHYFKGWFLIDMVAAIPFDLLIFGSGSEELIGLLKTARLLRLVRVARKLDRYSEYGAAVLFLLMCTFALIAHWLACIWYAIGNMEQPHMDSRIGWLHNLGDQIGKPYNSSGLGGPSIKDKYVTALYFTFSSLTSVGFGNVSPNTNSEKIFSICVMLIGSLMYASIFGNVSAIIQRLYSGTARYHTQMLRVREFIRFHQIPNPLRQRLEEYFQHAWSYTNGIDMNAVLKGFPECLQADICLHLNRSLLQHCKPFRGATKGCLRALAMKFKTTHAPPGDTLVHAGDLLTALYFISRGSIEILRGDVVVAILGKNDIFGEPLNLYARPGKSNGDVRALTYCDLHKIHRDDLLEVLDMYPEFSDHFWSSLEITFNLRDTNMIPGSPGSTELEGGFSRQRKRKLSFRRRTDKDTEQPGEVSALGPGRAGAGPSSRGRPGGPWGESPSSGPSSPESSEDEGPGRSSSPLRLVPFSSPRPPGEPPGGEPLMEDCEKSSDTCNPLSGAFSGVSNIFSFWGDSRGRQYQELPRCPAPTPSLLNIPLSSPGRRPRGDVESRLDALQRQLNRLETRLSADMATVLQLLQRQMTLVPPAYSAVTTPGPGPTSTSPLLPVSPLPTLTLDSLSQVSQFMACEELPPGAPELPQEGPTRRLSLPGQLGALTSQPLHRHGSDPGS

SMILES	hERG current change (%, negative = inhibition) at 10uM
Cc1cccc(OC(=O)Cn2c(C(F)(F)F)nc3ccccc32)c1	17.6%
COC(=O)c1ccc(OCC(O)CNCC(c2ccc(OC)cc2)N(C)C)c(OC)c1 (stereo not shown)	-21.4%
CCCN(CCC)CCCNC(=O)CC(C(=O)N1CCc2ccccc21)n1ccnc1 (stereo not shown)	-0.225%
O=C(NCc1ccccc1)c1ccc2nc(N3CCOCC3)sc2c1	-5.89%
Cc1c(Cl)cccc1-n1ccnc1SCC(=O)O	18.2%
O=C(Cn1cc([N+](=O)[O-])cn1)N1CCN(c2ccccc2)CC1	7.25%
O=C(Cc1c(F)cccc1Cl)NC1CCN(Cc2ccccc2)CC1	-0.715%
CC(=O)c1ccc(N2CCN(C(=O)Nc3ccc(F)cc3)CC2)cc1	-24.5%
COc1cc2c3c(c1)/C(=C1/SC(=S)NC1=O)C(=O)N3C(C)(C)C=C2C	2.71%
Cc1ccc(CNS(=O)(=O)c2cc(F)ccc2CN2C(=O)c3cccnc3C2=O)o1	-9.97%
Cc1cccc(NC(=O)c2cc3c(=O)n4ccccc4nc3s2)c1	10.8%
C=CCNC(=O)c1ccc(CN(c2ccc(OCC)cc2)S(=O)(=O)c2ccc(C)cc2)cc1	-62%
COC(=O)Nc1ccc2c(c1)N(C(=O)CCN1CCOCC1)c1ccccc1S2.Cl	2.68%
Cn1cc(CN2CCC(n3nccc3NC(=O)c3ccccc3Cl)CC2)c2ccccc21	-68.6%
CN1CCN(C(=O)c2cnn(-c3ccccc3)c2NC(=O)c2cccs2)CC1	-29.2%
CC(=O)Nc1ccc(NC(=O)C(C)OC(=O)C2CC(=O)N(CCc3ccccc3)C2)cc1 (stereo not shown)	14.4%
Cc1cccc(NS(=O)(=O)c2ccc(C(=O)NCCCN3CCCC3=O)cc2)c1C	4.04%
Cc1cccc(C)c1NC(=O)C(=O)NCCOc1ccc(Cl)cc1	-26%
Brc1ccccc1-c1nnc(COc2ncnc3c2cnn3-c2ccccc2)o1	7.27%
O=S(=O)(/N=C(/c1ccccc1)N1CCOCC1)c1ccc(F)cc1	23.7%
COc1ccc(CN(C)C(=O)c2ccc(NS(=O)(=O)c3ccc(F)cc3)cc2)c(OC)c1	3.52%
CSc1ccccc1NC(=O)CN(C1CCCCC1)S(C)(=O)=O	-1.49%

SMILES	hERG current change (%, negative = inhibition) at 10uM
CCOc1ccc(Br)cc1C1C(C(=O)OC)=C(N)Oc2cc(N(C)C)ccc21 (stereo not shown)	21.4%
CCN1CCN(C(=O)COc2ccc3c(c2)C(=O)CC2(CCN(C(C)=O)CC2)O3)CC1	20.5%
O=C1CC2(CCCC2)Oc2ccc(F)cc21	-8.58%
O=C(NCc1ccco1)C12CN(Cc3ccccc3)CC1C(c1ccc([N+](=O)[O-])cc1)=NO2 (stereo not shown)	-70.8%
CCc1ccc(-c2nc(CN3CCC(C(=O)NCc4ccccc4OC)CC3)c(C)o2)cc1	-68.4%
O=C(CCC1CCCN(C(=O)c2ccncc2)C1)NCc1ccc(F)c(F)c1 (stereo not shown)	-1.99%
CCCCc1nc2ccccc2c(NC(=O)CN(CC)CC)c1CCC.O=C(O)C(=O)O	-26.8%
CCN(CC)CCN(Cc1cc2cc(C)c(C)cc2[nH]c1=O)C(=S)NCc1ccco1	-52.8%
S=C(NC1CC1)SCc1ccco1	-11.5%
O=C(CCS(=O)(=O)c1ccc(Br)cc1)N1CCCCCC1	-25.3%
CCN1CCN(C(c2ccccc2)c2nnnn2Cc2ccc(OC)cc2)CC1.Cl (stereo not shown)	10.7%
CC(C)C[C@@H](CSc1ccc(Br)cc1)N1CCN(C)CCC1=O	-64.7%
O=C(OCC(=O)N1CCN(C(=O)c2ccco2)CC1)c1ccccc1	10.4%
CC(=O)c1c(C)nc(-c2ccc3c(c2)OCO3)n1O	0.643%
O=C(c1ccc(NS(=O)(=O)c2cccc([N+](=O)[O-])c2)cc1)N1CCCCCC1	-23.1%
CSc1cccc(NC(=O)Nc2ccccc2C(N)=O)c1	15.3%
COc1ccc(C2c3c(ncn(CCCO)c3=N)Oc3ccc4ccccc4c32)cc1OC (stereo not shown)	-28.8%
Cc1cccc(NC(=O)COc2coc(CN3CCN(Cc4ccccc4)CC3)cc2=O)c1	-65%
CCOc1ccccc1NC(=O)CN1CCC(C(=O)c2ccc(OC)cc2)CC1	-65.9%
O=C(Nc1ccc2ccccc2c1)c1ccc(Cl)cc1Cl	31%
COc1ccc(N(C(=O)c2ccc(F)cc2)C2=CC3CCC(C2)N3C)cc1.Cl (stereo not shown)	-71.5%
COc1cccc(CNC(=O)CSc2ccc(-c3ccco3)nn2)c1	2.15%

SMILES	hERG current change (%, negative = inhibition) at 10uM
CCOC(=O)C(C)Sc1nc2ccccc2c(=O)n1CC1CCCCC1 (stereo not shown)	-10.1%
Cc1ccc2cccc(Oc3ccc([N+](=O)[O-])cc3[N+](=O)[O-])c2n1	-7.96%
CCOC(=O)C1CCN(Cc2ccc(OCc3ccccc3)c(OC)c2)CC1.O=C(O)C(=O)O	-19.3%
COc1ccc(N(CC(=O)N2CCN(Cc3ccccc3)CC2)S(=O)(=O)c2ccccc2)cc1	-26.3%
COc1cc(OC)cc(C(=O)NC2CCSC2=O)c1 (stereo not shown)	-5.55%
O=C(CSc1nnc(-c2ccc(S(=O)(=O)N3CCCC3)cc2)o1)NCc1ccco1	-7.57%
CN(C)C=NC(=O)c1ccc(N2CCN(c3ncc(C(F)(F)F)cc3Cl)CC2)cc1	7.74%
O=C(c1ccc(Br)s1)N1CCN(Cc2ccc3c(c2)OCO3)CC1	-36.3%
COc1ccc2oc(=O)c(C(=O)Nc3ccccc3O)cc2c1	8.79%
O=C1N(C2CCCC2)C[C@@H]2C[C@@H](c3cccn3-c3ccccn3)N3CCC[C@@]123	-62.6%
COc1ccc(OC)c(-c2nc(C(=O)NCC3CCCO3)cc3c2[nH]c2ccccc23)c1 (stereo not shown)	-59.1%
CCOC(=O)c1cnc2c(cnn2C)c1NCCCN(C)C	-51.7%
COc1ccc(C(=O)N/C(=C\c2ccco2)C(=O)NCc2cccnc2)cc1	-66.7%
OC(CNCc1ccco1)Cn1c2ccc(Br)cc2c2cc(Br)ccc21 (stereo not shown)	-0.0278%
O=C(Cn1ccc2ccccc2c1=O)N1CCN(Cc2ccc3c(c2)OCO3)CC1	-14.8%
C/C(=N/NC(=O)CC(=O)N/N=C(\C)c1ccc([N+](=O)[O-])cc1)c1ccc([N+](=O)[O-])cc1	-28.8%
CN(CC(=O)Nc1ccc(Cl)cc1)Cc1cc(=O)n2ccsc2n1	-33.3%
COc1ccc(NC(=O)CCCn2c(=O)c3sccc3n(Cc3ccccc3)c2=O)cc1	-20.8%
COc1cc2c(cc1OC)C(COc1ccccc1OC)N(C(C)=O)CC2 (stereo not shown)	14.8%
O=C(C1CCCN(c2ncnc3c2nc2n3CCCCC2)C1)N1CCN(c2ccc(F)cc2)CC1 (stereo not shown)	-66.8%
CC(=O)c1cc(CN2CCN(Cc3ccc(C)cc3)C(CCO)C2)cs1 (stereo not shown)	-55%
O=C(CCS(=O)(=O)c1ccc(Br)s1)NC1CCCC1	6.05%

SMILES	hERG current change (%, negative = inhibition) at 10uM
CCc1cccc(CC)c1C(OC(C)=O)c1cccnc1 (stereo not shown)	-0.238%
CCCCCCCCn1c(N2CCN(c3cccc(Cl)c3)CC2)nc2c1c(=O)[nH]c(=O)n2C	5.65%
CCc1ccc(NC(=O)CSc2nc3ccccc3c(=O)n2CCCN2CCC(C)CC2)cc1	-67.2%
Cc1cc(Br)ccc1OCCN1CCCC1.O=C(O)C(=O)O	-36.8%
Cc1cc([N+](=O)[O-])nn1CCCC(=O)N1CCN(c2ccc(F)cc2)CC1	-53.2%
Cl.c1ccc2c(c1)oc1c(N3CCOCC3)ncnc12	9.53%
CCCCCn1c(N)c(-c2nc3ccccc3s2)c2c([N+](=O)[O-])nn(CC)c(=O)c21	5.78%
CC(C)[C@H](NC(=O)[C@@H]1Cc2ccccc2CN1)C(=O)Nc1ccc2c(c1)OCCO2	-30.2%
Cc1ccc(-c2noc(CSc3nc(N)cc(N)n3)n2)cc1	-4.24%
CC1(c2ccccc2)O[C@@H]2C[C@H]3[C@@H]4CCC5=CC(=O)C=C[C@]5(C)[C@@]4(F)[C@@H](O)C[C@]3(C)[C@]2(C(=O)CO)O1 (stereo partly shown)	-78.6%
Cc1cc(C(=O)NN=C2CCCCCCC2)c2ccccc2n1	5.42%
CC(NC(=O)Cc1ccc(NS(=O)(=O)c2cccc(C(F)(F)F)c2)cc1)c1ccccn1 (stereo not shown)	-7.55%
CN(CC(O)CN)CC(O)CN1CCCCC1.Cl (stereo not shown)	4.64%
CCCCCCCCC1=NCCc2c1[nH]c1ccccc21.Cl	-79.2%
O=C(CSc1ncnc2sc3c(c12)CCCC3)c1ccco1	6.66%
Cn1cc(Br)c(C(=O)NC2CCCCCC2)n1	2.74%
CCC(=O)N1COC[C@@H]1Cc1ccccc1	25.4%
CCOc1cc(C(=O)N2CCC3(CC2)OCCO3)cc(OCC)c1OCC	-12.5%
CCn1c(N2CCN(C(=O)C34CC5CC(CC(C5)C3)C4)CC2)nc2ccccc21	-37.9%
